Assay results reported in the supplement of paper PMC11732987, “Enantioselective OTUD7B fragment discovery through chemoproteomics screening and high-throughput optimisation” (Communications Chemistry, 2025).

Assays:
Test in all cases: log2 ratio of Biotin-Ahx-Ub-VS probe labelling (fragment/DMSO); higher = less target engagement (more negative = stronger competition), active = hit call of the paper (q ≤ 0.05, log2 ratio ≤ -1)
Settings in all cases: compound concentration: 200 uM; treatment time: 3 h
USP42 = target: T1, USP42 (UniProt Q9H9J4)
T1 sequence (whole entry): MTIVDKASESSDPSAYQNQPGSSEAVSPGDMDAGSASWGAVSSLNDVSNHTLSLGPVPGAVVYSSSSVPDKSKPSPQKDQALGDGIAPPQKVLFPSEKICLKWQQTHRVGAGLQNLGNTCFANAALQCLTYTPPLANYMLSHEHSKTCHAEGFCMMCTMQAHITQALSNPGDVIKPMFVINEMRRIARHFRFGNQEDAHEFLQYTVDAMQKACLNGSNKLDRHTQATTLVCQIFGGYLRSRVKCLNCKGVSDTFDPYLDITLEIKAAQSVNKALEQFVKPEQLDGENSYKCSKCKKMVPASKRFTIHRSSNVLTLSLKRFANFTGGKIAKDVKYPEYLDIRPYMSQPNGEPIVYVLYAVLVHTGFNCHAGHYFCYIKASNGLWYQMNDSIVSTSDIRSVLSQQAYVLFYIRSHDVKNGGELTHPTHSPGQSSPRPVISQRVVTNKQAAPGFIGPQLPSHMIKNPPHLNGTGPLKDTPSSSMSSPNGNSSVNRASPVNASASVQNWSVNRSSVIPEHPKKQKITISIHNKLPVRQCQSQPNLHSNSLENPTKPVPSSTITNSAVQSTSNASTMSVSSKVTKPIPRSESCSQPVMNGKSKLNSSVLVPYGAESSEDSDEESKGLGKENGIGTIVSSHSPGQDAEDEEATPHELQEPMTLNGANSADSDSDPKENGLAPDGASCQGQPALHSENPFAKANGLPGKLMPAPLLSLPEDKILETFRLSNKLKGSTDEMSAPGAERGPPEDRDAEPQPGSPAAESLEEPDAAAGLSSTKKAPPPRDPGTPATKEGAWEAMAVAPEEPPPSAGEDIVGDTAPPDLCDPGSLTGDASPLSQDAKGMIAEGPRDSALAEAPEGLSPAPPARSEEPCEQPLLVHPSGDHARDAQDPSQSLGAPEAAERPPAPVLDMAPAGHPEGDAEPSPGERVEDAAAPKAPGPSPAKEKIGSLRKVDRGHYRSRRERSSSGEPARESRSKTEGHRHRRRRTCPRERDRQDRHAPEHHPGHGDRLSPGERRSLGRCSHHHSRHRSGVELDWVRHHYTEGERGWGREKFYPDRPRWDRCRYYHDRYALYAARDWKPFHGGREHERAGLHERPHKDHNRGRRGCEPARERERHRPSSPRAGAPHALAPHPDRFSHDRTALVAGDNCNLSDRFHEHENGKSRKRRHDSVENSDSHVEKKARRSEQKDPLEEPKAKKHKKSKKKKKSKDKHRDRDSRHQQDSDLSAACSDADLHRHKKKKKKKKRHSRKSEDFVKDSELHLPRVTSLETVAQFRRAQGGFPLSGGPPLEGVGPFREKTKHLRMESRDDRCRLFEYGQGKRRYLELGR
Procedure, shortened: (§1)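 The table lists average log2 ratios of fragment over vehicle, from an unpaired t-test on global-median-normalised Spectronaut label-free quantities. Proteins with ≥2 unique peptides were used. Samples were HEK293T lysate (495 µg) treated in triplicate with fragment at 200 µM or vehicle for 3 h, then with Biotin-Ahx-Ub-VS (0.5 µM final) for 1 h, with labelled DUBs NeutrAvidin-enriched and run by diaPASEF LC-MS/MS.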

USP46 = USP46 (UniProt P62068)
Sequence of USP46 (P62068 whole entry): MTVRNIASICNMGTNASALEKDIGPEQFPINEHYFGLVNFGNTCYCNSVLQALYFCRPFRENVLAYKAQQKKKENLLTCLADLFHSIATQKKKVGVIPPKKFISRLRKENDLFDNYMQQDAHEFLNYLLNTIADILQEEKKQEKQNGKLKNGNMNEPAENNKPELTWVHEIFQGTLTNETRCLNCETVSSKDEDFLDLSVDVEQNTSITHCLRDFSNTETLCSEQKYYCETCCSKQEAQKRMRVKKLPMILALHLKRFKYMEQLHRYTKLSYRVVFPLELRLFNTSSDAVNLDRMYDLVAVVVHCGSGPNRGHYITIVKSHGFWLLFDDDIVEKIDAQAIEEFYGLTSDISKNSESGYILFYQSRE
Procedure, shortened: as §1

USP47 = target: T2, USP47 (UniProt Q96K76)
T2 sequence (whole entry): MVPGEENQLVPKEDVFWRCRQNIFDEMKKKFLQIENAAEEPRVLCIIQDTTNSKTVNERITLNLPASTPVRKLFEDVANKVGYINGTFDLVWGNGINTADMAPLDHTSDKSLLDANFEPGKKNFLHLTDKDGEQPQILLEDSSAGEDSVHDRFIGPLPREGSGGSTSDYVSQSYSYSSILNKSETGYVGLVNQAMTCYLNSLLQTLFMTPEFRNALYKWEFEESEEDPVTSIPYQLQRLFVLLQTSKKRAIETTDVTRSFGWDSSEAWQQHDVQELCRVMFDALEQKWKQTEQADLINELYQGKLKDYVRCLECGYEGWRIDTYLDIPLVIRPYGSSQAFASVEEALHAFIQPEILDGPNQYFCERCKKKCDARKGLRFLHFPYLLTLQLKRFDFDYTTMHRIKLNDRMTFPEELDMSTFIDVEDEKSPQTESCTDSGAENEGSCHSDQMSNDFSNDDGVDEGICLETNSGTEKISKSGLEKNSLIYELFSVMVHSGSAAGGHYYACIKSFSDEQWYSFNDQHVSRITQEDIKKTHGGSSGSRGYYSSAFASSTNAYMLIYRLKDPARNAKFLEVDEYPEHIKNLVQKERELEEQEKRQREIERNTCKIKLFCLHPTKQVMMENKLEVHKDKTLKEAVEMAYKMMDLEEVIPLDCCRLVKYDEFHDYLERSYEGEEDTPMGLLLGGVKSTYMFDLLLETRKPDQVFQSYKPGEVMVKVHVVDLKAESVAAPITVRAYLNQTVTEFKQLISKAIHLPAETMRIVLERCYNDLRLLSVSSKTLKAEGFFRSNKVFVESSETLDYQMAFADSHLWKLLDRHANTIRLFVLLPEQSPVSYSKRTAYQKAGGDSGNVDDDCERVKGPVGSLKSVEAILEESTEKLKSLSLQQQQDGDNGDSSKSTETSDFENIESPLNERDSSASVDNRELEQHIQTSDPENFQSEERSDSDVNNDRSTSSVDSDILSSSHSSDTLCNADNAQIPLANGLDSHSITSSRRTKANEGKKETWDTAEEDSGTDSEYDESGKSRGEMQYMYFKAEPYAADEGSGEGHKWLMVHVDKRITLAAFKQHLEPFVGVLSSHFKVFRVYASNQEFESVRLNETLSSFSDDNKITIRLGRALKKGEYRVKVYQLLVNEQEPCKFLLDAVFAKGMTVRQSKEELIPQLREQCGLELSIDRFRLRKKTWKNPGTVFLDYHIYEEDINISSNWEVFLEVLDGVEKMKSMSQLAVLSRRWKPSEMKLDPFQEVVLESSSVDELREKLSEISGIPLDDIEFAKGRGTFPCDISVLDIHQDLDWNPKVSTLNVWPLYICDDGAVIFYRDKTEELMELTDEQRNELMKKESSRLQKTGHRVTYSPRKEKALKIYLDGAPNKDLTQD
Procedure, shortened: as §1

USP48 = target: T3, USP48 (UniProt Q86UV5)
T3 sequence (whole entry): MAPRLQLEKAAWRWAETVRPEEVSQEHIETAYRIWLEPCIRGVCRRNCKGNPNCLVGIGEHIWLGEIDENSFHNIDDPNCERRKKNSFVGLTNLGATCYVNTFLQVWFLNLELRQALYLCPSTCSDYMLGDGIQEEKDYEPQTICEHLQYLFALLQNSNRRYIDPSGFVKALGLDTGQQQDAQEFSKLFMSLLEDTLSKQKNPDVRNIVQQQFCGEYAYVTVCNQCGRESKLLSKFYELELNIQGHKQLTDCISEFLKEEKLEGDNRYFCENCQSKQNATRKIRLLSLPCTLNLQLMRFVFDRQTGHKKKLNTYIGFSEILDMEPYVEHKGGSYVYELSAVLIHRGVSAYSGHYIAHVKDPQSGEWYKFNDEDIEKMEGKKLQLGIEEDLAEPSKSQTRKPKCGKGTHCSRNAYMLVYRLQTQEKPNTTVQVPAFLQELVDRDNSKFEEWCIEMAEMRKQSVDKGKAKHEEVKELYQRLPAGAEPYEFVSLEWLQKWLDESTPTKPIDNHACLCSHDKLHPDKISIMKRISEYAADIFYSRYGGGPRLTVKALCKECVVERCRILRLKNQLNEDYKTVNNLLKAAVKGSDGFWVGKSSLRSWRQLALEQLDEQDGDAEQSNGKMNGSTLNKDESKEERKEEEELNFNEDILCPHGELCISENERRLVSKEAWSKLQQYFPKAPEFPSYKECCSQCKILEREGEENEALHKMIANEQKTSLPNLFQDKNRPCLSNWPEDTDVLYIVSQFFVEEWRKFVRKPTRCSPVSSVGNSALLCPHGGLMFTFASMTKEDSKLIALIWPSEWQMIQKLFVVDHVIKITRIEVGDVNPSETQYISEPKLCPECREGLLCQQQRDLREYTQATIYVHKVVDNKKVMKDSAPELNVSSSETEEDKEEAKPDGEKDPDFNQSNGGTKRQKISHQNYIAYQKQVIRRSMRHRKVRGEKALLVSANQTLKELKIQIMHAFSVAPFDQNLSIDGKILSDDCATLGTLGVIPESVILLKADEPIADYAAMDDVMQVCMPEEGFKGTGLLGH
Procedure, shortened: as §1

USP5 = target: T4, USP5 (UniProt P45974)
T4 sequence (whole entry): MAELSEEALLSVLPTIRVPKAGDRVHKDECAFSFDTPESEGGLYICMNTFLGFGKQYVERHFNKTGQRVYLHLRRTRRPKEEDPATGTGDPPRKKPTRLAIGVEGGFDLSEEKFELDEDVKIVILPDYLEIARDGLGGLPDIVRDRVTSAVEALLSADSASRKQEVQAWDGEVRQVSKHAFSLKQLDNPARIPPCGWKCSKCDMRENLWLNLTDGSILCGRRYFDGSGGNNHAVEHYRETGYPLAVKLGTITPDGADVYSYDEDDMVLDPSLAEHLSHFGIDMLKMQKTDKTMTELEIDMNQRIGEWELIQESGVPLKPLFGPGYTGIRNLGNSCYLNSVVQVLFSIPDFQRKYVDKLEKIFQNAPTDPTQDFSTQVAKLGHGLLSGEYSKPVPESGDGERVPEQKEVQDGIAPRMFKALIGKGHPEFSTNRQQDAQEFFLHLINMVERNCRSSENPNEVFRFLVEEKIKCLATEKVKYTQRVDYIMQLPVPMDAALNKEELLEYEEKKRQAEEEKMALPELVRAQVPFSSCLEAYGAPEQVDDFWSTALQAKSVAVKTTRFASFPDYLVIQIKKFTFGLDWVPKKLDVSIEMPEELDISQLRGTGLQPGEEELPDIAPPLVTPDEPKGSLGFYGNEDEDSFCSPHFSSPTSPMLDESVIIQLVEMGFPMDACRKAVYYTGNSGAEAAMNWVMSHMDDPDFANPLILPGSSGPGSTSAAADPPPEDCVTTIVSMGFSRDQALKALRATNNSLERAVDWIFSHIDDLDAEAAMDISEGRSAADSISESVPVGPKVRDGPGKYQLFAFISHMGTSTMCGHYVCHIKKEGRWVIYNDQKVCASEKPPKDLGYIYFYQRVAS
Procedure, shortened: as §1

USP54 = USP54 (UniProt Q70EL1)
Sequence of USP54 (Q70EL1 whole entry): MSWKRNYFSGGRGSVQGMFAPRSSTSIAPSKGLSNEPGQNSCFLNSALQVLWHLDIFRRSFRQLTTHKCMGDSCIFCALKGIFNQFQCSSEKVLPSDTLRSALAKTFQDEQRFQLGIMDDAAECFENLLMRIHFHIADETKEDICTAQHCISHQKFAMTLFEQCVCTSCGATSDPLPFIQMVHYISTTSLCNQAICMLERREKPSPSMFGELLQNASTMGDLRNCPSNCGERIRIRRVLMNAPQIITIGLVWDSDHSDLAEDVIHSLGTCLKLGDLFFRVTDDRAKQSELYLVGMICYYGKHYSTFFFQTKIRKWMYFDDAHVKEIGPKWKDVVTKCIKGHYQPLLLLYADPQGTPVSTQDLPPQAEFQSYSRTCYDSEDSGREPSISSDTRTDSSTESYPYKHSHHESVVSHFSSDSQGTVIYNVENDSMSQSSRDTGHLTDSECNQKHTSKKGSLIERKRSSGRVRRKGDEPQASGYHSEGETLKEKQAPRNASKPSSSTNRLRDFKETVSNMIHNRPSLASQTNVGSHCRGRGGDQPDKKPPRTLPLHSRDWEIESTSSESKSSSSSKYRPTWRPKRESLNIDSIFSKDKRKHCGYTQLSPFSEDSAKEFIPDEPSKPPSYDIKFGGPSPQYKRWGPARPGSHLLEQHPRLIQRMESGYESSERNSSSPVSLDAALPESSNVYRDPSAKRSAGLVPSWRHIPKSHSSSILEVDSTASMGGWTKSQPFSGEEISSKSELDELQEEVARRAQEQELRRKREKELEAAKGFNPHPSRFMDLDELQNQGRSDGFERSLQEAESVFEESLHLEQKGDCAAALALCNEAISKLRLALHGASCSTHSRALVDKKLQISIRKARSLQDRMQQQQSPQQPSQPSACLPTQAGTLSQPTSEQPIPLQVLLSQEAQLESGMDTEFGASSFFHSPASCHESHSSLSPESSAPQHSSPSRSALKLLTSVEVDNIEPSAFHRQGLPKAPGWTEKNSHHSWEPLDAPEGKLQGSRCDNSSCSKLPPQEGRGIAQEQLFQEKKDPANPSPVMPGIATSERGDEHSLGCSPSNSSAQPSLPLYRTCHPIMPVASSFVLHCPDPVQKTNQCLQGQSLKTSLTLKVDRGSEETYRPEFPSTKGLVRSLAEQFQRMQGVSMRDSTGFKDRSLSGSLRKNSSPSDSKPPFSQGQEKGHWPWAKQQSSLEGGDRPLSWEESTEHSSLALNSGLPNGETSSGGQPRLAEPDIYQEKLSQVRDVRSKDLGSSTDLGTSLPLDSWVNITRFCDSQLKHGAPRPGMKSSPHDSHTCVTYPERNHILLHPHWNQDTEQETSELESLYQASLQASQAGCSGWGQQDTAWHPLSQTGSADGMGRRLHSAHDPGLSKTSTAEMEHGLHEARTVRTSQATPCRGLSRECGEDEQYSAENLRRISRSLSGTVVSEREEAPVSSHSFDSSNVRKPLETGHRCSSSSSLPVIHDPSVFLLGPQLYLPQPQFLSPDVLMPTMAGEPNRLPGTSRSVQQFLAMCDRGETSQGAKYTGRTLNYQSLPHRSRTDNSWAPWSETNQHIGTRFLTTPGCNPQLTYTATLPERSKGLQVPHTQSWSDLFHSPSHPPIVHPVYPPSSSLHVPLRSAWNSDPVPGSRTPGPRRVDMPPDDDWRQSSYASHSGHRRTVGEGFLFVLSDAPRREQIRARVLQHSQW
Procedure, shortened: as §1

USP7 = USP7 (UniProt Q93009)
Procedure, shortened: as §1

USP8 = target: T5, USP8 (UniProt P40818)
T5 sequence (whole entry): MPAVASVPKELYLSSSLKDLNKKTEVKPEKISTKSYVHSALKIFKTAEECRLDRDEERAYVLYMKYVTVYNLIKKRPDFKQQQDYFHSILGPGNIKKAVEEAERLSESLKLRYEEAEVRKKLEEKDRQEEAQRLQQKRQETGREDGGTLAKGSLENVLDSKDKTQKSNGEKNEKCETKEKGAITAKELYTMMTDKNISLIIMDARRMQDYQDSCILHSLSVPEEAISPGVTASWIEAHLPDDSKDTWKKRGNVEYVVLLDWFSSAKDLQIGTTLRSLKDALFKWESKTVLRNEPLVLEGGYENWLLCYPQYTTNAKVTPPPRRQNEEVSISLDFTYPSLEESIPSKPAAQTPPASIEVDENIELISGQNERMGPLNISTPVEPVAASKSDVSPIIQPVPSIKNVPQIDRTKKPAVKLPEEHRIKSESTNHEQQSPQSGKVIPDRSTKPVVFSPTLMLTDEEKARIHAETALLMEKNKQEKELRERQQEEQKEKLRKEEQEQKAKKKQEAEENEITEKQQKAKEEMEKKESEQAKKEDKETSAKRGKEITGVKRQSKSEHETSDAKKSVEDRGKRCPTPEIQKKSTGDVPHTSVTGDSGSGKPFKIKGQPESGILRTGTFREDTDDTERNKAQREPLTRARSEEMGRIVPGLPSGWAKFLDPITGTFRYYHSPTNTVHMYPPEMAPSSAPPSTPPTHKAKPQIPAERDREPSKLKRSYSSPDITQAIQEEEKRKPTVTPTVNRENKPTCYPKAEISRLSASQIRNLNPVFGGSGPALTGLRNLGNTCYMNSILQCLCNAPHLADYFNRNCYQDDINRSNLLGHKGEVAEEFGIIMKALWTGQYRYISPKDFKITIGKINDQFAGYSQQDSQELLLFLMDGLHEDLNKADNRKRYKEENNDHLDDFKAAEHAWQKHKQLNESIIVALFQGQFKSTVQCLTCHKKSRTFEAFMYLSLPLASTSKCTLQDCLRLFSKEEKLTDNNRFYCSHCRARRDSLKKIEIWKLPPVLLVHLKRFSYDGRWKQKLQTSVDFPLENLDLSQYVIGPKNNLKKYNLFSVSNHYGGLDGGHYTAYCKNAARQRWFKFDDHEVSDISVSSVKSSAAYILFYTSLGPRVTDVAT
Procedure, shortened: as §1

USP9X = USP9X (UniProt Q93008)
Sequence of USP9X (Q93008 whole entry): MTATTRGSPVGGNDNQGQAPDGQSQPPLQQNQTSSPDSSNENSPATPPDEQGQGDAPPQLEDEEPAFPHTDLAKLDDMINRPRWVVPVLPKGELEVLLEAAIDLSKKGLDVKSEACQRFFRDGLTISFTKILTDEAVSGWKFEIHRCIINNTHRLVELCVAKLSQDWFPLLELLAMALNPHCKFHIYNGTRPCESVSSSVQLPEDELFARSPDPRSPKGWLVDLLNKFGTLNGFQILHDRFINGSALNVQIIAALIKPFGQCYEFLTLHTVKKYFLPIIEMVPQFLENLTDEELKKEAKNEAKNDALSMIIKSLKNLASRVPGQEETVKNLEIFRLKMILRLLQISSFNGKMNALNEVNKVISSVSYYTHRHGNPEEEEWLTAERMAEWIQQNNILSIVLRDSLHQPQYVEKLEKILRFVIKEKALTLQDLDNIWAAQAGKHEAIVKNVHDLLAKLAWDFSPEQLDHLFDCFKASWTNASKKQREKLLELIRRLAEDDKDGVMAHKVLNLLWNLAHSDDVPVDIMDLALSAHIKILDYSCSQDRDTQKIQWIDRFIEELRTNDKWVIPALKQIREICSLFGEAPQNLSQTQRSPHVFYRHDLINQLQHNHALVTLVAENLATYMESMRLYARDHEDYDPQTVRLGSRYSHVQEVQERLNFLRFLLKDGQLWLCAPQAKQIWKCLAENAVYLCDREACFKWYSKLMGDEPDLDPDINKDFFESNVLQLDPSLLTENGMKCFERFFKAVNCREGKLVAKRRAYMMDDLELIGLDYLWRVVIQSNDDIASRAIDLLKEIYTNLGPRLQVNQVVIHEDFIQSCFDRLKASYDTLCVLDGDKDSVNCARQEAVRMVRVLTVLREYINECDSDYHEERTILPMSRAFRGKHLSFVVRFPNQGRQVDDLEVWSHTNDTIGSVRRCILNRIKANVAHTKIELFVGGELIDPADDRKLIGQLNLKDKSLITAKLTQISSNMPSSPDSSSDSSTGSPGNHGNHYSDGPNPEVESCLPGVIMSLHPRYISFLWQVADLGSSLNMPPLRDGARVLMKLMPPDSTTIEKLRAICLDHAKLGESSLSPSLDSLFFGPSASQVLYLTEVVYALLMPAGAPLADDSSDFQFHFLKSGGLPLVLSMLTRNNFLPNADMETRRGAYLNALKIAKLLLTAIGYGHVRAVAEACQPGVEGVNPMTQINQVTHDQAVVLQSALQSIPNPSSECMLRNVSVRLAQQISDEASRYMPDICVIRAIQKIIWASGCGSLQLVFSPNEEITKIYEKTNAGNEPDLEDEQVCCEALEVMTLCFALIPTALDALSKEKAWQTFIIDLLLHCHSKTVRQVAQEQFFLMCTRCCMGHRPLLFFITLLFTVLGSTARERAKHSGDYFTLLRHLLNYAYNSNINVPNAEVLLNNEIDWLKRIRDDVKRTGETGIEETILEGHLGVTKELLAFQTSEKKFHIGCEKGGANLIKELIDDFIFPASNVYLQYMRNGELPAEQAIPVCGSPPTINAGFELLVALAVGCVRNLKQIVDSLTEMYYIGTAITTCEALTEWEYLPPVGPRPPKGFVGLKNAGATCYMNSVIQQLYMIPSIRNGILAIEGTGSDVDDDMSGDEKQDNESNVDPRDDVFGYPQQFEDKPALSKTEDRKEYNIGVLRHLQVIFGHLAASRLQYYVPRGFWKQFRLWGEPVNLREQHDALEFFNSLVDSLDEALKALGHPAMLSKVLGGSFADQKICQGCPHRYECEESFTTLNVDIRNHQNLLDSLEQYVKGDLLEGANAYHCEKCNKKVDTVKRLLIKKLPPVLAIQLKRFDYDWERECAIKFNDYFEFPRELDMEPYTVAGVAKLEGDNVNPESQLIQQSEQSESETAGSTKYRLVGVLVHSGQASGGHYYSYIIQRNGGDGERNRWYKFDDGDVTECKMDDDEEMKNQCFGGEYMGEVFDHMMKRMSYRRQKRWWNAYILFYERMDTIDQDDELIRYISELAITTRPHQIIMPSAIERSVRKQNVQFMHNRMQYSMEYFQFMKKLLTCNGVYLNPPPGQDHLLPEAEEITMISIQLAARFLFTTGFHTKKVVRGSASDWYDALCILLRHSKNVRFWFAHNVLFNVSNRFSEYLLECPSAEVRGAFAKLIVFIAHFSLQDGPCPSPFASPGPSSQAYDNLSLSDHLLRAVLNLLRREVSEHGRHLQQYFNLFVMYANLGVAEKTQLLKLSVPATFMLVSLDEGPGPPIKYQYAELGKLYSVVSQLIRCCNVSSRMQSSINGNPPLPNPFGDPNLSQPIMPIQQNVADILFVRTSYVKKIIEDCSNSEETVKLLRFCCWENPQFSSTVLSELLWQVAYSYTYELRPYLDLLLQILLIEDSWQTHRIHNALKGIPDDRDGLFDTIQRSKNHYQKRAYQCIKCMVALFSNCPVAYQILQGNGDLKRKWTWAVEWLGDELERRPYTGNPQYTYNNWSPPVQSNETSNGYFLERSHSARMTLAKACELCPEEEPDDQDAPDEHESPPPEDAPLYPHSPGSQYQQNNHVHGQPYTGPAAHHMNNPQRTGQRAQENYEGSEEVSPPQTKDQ
Procedure, shortened: as §1

UniProt O00487 = target: UniProt O00487
Sequence of UniProt O00487 (O00487 whole entry): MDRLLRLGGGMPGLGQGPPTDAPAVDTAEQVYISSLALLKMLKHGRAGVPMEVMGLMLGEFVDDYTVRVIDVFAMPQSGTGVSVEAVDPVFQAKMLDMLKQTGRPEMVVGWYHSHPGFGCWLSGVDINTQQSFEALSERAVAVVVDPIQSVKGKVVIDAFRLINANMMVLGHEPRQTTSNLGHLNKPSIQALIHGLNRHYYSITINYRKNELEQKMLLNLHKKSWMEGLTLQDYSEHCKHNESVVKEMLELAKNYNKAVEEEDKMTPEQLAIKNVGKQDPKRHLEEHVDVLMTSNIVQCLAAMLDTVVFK
Procedure, shortened: as §1

Measured: log2 ratio of Biotin-Ahx-Ub-VS probe labelling

O=C(CCl)NC1CCOc2ccccc21 (stereo not given)
inactive: USP42 0.184 | USP46 -0.506 | USP47 -0.268 | USP48 -0.603 | USP5 -0.575 | USP54 0.931 | USP7 -0.739 | USP8 -0.69 | USP9X -0.868 | UniProt O00487 0.0141

O=C(CCl)N(Cc1ccsc1)C1CC1
active: USP48 -1.14 | USP7 -1.25
inactive: USP42 -0.0609 | USP46 0.201 | USP47 -0.631 | USP5 0.243 | USP54 0.171 | USP8 0.0752 | USP9X -0.139 | UniProt O00487 0.0101

COc1ccccc1C(C)NC(=O)CCl (stereo not given)
inactive: USP42 -0.0523 | USP46 -0.0541 | USP47 -0.334 | USP48 -0.321 | USP5 -0.208 | USP54 0.256 | USP7 -0.235 | USP8 -0.576 | USP9X -0.174 | UniProt O00487 0.0235

O=C(CCl)N1CCC(=C(F)CO)C1
inactive: USP42 0.374 | USP46 0.0599 | USP47 0.0525 | USP48 0.0406 | USP5 0.108 | USP54 0.0848 | USP7 0.0769 | USP8 0.0438 | USP9X 0.0939 | UniProt O00487 0.129
